Experimental data taken from PubChem BioAssay (NCATS).
Results filed as inconclusive are left out. The source made the active and inactive calls. Unless noted, calls come from the whole dose curve; as a rule, active = well fitted curve in the direction sought with a large enough effect; inconclusive = small, poorly fitted or top-dose-only effect, or another doubt; inactive = no such curve, though single readings can be large; an effect the other way counts as inactive or inconclusive.

Key:
[1] = AP1 Signaling Pathway (AID 357; active = well fitted curve in either direction with a large enough effect, not every such curve was filed as active;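 note: ME-180 reporter cells stimulated with EGF at its EC50 level; % is set by controls: 0 for no effect and ±100 for the full control effect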); details: ME-180 AP-1-bla reporter, EGF-induced, beta-lactamase ratio, 5 h; at 17.2 µM (top of the series) unless noted
Procedure, shortened: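 In this screen, ME-180 cells in Opti-MEM with 0.5% dialyzed FBS received EC50 EGF and compound titrations for 5 h. AP-1 reporter beta-lactamase was detected via CCF4 ratio, giving AC50 for positive and negative modulators.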

[2] = target: Glucocorticoid receptor (Homo sapiens) (UniProt P04150); experiment: GR-GFP Redistribution (AID 450;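 active = compounds whose dose series gives a full or clear partial fitted curve of increased nuclear translocation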; note: potency is the fitted concentration of half-maximal effect)
Sequence of Glucocorticoid receptor (Homo sapiens) (P04150 whole entry, looked up, the tested form may be a part): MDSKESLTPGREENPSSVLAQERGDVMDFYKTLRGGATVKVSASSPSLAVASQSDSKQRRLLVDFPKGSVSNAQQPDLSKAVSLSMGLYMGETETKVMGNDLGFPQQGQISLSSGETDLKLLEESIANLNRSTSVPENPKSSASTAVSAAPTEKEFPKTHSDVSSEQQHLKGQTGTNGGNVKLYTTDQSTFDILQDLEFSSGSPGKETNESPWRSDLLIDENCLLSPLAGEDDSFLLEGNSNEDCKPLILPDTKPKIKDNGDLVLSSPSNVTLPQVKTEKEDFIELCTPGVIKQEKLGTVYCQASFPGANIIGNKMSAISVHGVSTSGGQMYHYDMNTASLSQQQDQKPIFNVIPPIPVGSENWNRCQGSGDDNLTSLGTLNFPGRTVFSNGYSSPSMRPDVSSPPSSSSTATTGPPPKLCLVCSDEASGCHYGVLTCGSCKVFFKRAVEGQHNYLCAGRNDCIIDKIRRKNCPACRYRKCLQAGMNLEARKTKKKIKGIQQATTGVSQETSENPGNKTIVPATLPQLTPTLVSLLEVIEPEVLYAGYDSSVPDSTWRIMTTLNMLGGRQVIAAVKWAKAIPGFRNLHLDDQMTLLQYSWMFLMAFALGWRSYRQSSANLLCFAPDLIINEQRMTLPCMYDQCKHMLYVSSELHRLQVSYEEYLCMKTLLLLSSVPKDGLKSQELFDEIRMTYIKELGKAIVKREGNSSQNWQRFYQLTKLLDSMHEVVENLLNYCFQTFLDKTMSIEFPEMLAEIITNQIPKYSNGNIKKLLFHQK

[3] = Stat Signaling Pathway (AID 446; active = well fitted curve in either direction with a large enough effect, not every such curve was filed as active;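 note: ME-180 cervical cancer cells given 40 pM IL-6 alongside compound; SIE-controlled beta-lactamase reporter measured as 460/530 nm FRET emission ratio; % is set by controls: 0 for no effect and ±100 for the full control effect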); details: ME-180 SIE beta-lactamase reporter, IL-6 stimulated, 5 h; at 17.2 µM (top of the series) unless noted
Procedure, shortened: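 Screening format detects activators and inhibitors alike: ME-180 SIE-bla cells stimulated at 40 pM IL-6 for 5 hrs with compound, then dual-emission beta-lactamase read at 405 nm excitation.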

[4] = qHTS Assay for Identification of Small Molecule Agonists for Hypoxia Response Element Signaling Pathway (AID 914; active = well fitted activation curve with a large enough effect in the signal ratio, with a control signal flat, not every such curve was filed as active; the % refers to the signal ratio; note: potency is the fitted concentration of half-maximal effect); details: ME-180 (cervical carcinoma) HRE-bla reporter, beta-lactamase ratio, CoCl2, 17 h; activation: stronger effect = higher value
Procedure, shortened: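 Cells were plated overnight, pin-dosed with compound in a titration series, co-stimulated with EC50 CoCl2 and incubated 17 hours at 37 degrees Celsius. CCF4 substrate was then loaded, and AC50 values came from the 460nm/530nm ratio.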

[5] = target: Cytochrome P450 1A2 (Homo sapiens) (UniProt P05177); experiment: p450-cyp1a2 (AID 410; calls by dose curve; note: potency is the fitted concentration of half-maximal effect)
Sequence of Cytochrome P450 1A2 (Homo sapiens) (P05177 whole entry, looked up): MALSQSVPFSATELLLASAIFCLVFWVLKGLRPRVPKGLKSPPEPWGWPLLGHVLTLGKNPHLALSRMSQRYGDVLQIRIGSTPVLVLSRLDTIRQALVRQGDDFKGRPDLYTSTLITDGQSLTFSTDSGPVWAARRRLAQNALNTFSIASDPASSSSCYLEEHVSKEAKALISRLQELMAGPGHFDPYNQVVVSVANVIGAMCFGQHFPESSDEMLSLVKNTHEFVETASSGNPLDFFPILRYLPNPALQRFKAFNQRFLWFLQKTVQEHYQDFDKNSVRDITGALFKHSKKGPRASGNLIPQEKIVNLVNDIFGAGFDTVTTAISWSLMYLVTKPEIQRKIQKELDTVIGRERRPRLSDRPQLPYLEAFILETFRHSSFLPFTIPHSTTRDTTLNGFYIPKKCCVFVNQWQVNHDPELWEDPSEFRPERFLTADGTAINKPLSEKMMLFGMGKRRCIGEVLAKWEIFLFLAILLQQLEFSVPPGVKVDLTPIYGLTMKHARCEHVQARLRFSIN
Procedure, shortened: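 Luminescent readout of luciferin formed from Luciferin-ME by human CYP1A2; data normalized against complete inhibition by 57 uM furafylline. Enzyme 20nM, substrate 100uM at Km, 100mM KPO4 buffer, 60 min reaction at room temperature.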

[6] = target: Glucocorticoid receptor (Homo sapiens) (UniProt P04150); experiment: GR-EFC Redistribution (AID 451; calls by dose curve; note: potency is the fitted concentration of half-maximal effect); details: CHO-K1 GR-EFC translocation, beta-gal luminescence, 2 h
Procedure, shortened: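 Translocation of GR-ED fusion to nuclear EA restores b-gal, read by luminescence after 1 h room-temperature detection. Engineered CHO-K1 biosensor cells, 1,000/well, exposed 2 h at 37 C to titrations up to 46 uM final.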

[7] = target: Mitogen-activated protein kinase 10 (Mus musculus) (UniProt Q61831); experiment: JNK3 AlphaScreen Assay (AID 530; active = well fitted curve in either direction with a large enough effect, not every such curve was filed as active;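 note: kinase came from lysate of stimulated human HepG2 cells; signal reports phosphorylation of biotinylated GST-cJun 1-79 at Ser73 with 10 µM ATP; % is set by controls: 0 for no effect and ±100 for the full control effect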)
Procedure, shortened: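 Compound titrations were preincubated 15 minutes at room temperature with substrate, antibody and pre-activated JNK3-containing HepG2 lysate. Reactions were started with 10 uM ATP and stopped with EDTA-containing bead buffer for AlphaScreen detection.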

[8] = target: Guanine nucleotide-binding protein G(i) subunit alpha-1 (Homo sapiens) (UniProt P63096); experiment: qHTS Assay for Inhibitors of RGS12 GoLoco Motif Activity (Green Fluorophore) (AID 879);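 note: 0% = labeled peptide with Gαi1 and full inhibition = labeled peptide alone without protein; negative values mean loss of peptide binding seen as reduced polarization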
Sequence of Guanine nucleotide-binding protein G(i) subunit alpha-1 (Homo sapiens) (P63096 whole entry, looked up): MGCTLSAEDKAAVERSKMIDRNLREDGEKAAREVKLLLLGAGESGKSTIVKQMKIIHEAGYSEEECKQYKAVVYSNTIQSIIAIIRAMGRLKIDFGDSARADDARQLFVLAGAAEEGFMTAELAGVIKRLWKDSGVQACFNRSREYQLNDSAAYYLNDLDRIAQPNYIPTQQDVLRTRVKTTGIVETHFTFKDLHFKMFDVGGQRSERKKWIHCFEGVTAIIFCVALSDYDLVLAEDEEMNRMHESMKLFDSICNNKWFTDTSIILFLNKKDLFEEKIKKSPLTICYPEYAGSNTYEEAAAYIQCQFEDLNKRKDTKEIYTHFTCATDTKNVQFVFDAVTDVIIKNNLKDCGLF
Procedure, shortened: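 Fluorescence polarization assay: 50 nM Gαi1 with 10 nM FITC-labeled RGS12 GoLoco peptide in 10 mM Tris pH 7.5, 150 mM NaCl, 0.1 mM GDP, 0.05% NP40, 10 min at room temperature with compound.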

[9] = target: Cytochrome P450 3A4 (Homo sapiens) (UniProt P08684); experiment: qHTS Assay for Activators of Cytochrome P450 3A4 (AID 885); note: nearly all actives have a fitted effect of over 65% in size
Sequence of Cytochrome P450 3A4 (Homo sapiens) (P08684 whole entry, looked up): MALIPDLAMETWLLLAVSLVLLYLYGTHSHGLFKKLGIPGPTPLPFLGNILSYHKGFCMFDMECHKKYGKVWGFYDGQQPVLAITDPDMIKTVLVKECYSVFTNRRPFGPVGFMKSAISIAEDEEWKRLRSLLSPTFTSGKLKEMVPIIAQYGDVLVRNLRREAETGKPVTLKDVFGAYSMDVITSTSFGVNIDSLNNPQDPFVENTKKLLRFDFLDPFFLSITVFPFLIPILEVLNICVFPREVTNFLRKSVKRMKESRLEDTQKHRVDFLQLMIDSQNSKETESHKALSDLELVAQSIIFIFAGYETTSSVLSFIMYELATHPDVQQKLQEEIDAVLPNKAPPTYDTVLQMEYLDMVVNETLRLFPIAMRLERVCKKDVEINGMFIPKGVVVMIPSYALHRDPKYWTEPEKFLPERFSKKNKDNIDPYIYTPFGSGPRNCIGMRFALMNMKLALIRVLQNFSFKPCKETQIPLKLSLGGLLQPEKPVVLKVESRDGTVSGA
Procedure, shortened: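 Steps: enzyme/substrate mix dispensed; compound added, 10 min RT; NADPH regeneration solution added, 60 min RT; luciferin detection buffer stops reaction; 20 min later luminescence measured.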

[10] = target: Cytochrome P450 2C19 (Homo sapiens) (UniProt P33261); experiment: qHTS Assay for Inhibitors and Substrates of Cytochrome P450 2C19 (AID 899); note: potency is the fitted concentration of half-maximal effect; nearly all actives have a fitted effect of over 60% in size
Sequence of Cytochrome P450 2C19 (Homo sapiens) (P33261 whole entry, looked up): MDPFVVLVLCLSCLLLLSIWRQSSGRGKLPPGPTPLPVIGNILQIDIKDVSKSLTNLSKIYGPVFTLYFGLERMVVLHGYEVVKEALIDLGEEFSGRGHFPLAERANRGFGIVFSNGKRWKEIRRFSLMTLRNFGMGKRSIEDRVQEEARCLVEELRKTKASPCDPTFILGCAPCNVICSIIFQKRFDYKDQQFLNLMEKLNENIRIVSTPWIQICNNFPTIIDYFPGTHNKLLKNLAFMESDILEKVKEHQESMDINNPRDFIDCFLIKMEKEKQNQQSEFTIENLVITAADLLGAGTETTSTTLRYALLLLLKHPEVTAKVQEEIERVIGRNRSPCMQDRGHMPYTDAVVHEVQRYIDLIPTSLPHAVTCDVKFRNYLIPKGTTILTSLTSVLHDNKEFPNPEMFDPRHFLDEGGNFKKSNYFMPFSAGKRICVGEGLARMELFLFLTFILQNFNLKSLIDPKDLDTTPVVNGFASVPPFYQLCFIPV
Procedure, shortened: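 Reactions contain 5nM enzyme, 10uM Luciferin-H EGE (KM) and 50mM KPO4; compound preincubates 10 min at 37C, NADPH regeneration starts turnover for 60 min. Luminescence after detection reagent gives activity.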

[11] = qHTS Assay for Identification of Small Molecule Agonists for Thrombopoietin (TPO) Signaling Pathway (AID 917); note: % is set by controls: 0 for no effect and ±100 for the full control effect
Procedure, shortened: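 Reporter: GpIIb promoter–luciferase in murine Ba/F3 expressing human TPO receptor. Pre-starved of IL-3 overnight; compounds with 26 pM TPO, 24 hrs, 37 C/5% CO2; luminescence read.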

[12] = target: Muscarinic acetylcholine receptor M1 (Rattus norvegicus) (UniProt P08482); experiment: qHTS Assay for Antagonists of Acetylcholine Muscarinic M1 Receptor: Kinetic Measurement of Intracellular Calcium Response (AID 943);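 note: Fluo-4 calcium signal as peak divided by basal fluorescence over 4 min; nearly all actives have a fitted effect of over 75% in size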
Sequence of Muscarinic acetylcholine receptor M1 (Rattus norvegicus) (P08482 whole entry, looked up): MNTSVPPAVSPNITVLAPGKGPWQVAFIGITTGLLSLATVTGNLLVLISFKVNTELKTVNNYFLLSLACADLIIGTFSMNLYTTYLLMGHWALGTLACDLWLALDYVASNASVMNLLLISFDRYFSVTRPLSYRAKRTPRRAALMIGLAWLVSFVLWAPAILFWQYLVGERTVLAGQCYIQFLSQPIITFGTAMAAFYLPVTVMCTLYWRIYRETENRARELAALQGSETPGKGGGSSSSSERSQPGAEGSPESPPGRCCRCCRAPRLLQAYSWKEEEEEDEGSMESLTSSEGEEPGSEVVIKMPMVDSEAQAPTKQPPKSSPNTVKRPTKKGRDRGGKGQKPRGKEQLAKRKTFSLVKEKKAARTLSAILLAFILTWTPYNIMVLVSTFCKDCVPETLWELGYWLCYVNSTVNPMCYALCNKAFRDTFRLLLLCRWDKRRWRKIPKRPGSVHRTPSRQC
Procedure, shortened: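 Rat M1-CHO cells, 2000/well, overnight → Fluo-4 no-wash dye with probenecid, 1 h 37C → compound 10 min, room temp → basal read 6 s → carbachol EC80 (100 nM) → 4 min kinetic read; peak/basal.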

[13] = target: Pyruvate kinase (Leishmania mexicana) (UniProt Q27686); experiment: qHTS Validation Assay for Inhibitors of Leishmania Mexicana Pyruvate Kinase (AID 945);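 note: 0% = DMSO only neutral control wells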
Sequence of Pyruvate kinase (Leishmania mexicana) (Q27686 2-499 E452W): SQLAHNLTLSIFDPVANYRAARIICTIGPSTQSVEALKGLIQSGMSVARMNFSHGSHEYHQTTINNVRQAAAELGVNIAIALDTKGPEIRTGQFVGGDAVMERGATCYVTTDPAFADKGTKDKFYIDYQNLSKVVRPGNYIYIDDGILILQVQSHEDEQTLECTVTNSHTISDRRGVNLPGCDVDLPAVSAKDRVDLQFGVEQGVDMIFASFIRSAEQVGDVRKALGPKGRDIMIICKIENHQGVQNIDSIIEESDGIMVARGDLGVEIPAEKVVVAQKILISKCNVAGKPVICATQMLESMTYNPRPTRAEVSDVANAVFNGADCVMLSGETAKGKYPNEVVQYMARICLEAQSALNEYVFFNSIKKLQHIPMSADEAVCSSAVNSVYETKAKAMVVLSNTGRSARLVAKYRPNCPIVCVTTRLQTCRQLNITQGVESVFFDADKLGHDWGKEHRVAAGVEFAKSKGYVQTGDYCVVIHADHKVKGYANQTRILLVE
Procedure, shortened: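 The enzyme is a highly purified E451W mutant of LmPYK used at 0.2 nM. It converts 0.5 mM PEP and 0.1 mM ADP over 1 h at room temperature; product ATP is quantified by luciferase luminescence relative to DMSO controls.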

[14] = target: Pyruvate kinase PKM (Homo sapiens) (UniProt P14618); experiment: qHTS Assay for Activators of Human Muscle Pyruvate Kinase (AID 954; active = well fitted curve in the direction sought with a large enough effect, not every such curve was filed as active;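 note: 0% = uninhibited enzyme and -100% = no enzyme or full thiadiazolimine inhibition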)
Sequence of Pyruvate kinase PKM (Homo sapiens) (P14618 whole entry, looked up): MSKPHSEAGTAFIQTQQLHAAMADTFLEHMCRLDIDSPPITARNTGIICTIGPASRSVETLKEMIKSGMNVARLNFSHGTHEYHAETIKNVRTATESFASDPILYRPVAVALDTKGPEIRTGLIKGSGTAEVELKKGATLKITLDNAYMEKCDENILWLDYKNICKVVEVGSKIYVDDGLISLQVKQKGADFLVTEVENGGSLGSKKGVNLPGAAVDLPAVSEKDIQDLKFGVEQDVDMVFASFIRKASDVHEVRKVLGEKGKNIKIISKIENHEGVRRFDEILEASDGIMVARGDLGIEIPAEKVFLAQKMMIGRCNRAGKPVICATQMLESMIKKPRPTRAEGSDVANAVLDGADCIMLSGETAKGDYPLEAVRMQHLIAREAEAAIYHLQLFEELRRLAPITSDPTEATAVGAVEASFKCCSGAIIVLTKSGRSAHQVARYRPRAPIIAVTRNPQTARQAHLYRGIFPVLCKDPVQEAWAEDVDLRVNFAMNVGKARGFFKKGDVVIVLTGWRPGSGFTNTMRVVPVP
Procedure, shortened: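 Reaction: 0.1 nM purified PKM2 with 0.5 mM phosphoenolpyruvate and 0.1 mM ADP, room temperature, 1 h. Readout: luciferase-based ATP luminescence after stop reagent. Activators judged against a 0.3 nM enzyme column.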

[15] = target: Alpha-galactosidase A (Homo sapiens) (UniProt P06280); experiment: Counterscreen for Glucocerebrosidase Inhibitors: qHTS Assay for Human alpha-Galactosidase at pH 4.5 (AID 992); note: 0% is about no effect
Procedure, shortened: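 Concentration-response curves (0.7 nM to 77 uM final) were modeled with the Hill equation to give AC50. Reactions: 2 nM enzyme, 80 uM fluorogenic alpha-galactoside, pH 4.5 citric acid buffer, 20 min, room temperature.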

[16] = target: alpha-glucosidase (Oryza sativa, rice) (UniProt Q653V4); experiment: Counterscreen for Glucocerebrosidase Inhibitors: qHTS Assay for Rice alpha-Glucosidase at pH 5.0 (AID 997);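 note: 0% = full activity with enzyme and -100% = basal without enzyme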
Procedure, shortened: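 Rice alpha-glucosidase (4 nM final) with 400 uM 4-methylumbelliferyl-alpha-D-glucopyranoside in citrate buffer pH 5.0, 20 min at room temperature, stopped at pH 10; fluorescence 365/440 nm, compounds 0.7 nM–77 uM, AC50 from Hill fits.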

[17] = target: 3',5'-cyclic-AMP phosphodiesterase 4B (Homo sapiens) (UniProt Q07343); experiment: qHTS Assay for Inhibitors of PDE-IV (AID 607; active = well fitted activation curve with a large enough effect in the main read-out, with a control signal flat, not every such curve was filed as active; note: % of control where 0% means no effect)
Sequence of 3',5'-cyclic-AMP phosphodiesterase 4B (Homo sapiens) (Q07343 whole entry, looked up): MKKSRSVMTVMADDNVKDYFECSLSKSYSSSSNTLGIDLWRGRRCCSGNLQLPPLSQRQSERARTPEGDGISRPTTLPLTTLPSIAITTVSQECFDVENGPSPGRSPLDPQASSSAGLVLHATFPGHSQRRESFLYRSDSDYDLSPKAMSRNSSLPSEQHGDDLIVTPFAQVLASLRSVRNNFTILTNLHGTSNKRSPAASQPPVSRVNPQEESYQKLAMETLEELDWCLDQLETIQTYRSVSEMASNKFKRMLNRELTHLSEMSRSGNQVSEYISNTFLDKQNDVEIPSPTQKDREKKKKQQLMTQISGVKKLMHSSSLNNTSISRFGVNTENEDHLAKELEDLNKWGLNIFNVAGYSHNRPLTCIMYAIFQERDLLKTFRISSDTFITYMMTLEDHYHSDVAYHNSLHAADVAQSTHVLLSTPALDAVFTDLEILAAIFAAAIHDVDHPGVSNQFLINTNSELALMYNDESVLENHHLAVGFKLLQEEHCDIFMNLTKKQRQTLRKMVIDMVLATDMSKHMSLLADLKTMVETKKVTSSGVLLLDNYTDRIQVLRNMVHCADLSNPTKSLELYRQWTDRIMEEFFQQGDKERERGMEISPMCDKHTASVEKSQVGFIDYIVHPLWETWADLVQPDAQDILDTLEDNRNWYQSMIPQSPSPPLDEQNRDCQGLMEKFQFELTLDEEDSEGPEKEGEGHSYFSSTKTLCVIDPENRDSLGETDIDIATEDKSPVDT
Procedure, shortened: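 The readout is membrane depolarisation from a cAMP-sensing CNG channel, detected with a potential dye at ex 535/em 590. Cells were HEK293-derived (endogenous PDE-IV) at 1000 cells/well, titrated up to 22.9 uM final.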

[18] = target: ATP-dependent 6-phosphofructokinase (Trypanosoma brucei brucei) (UniProt O15648); experiment: qHTS Assay to Find Inhibitors of T. brucei phosphofructokinase: hit validation (AID 492961)
Procedure, shortened: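 Measures ADP output of PFK (1.25 nM) at 0.1 mM ATP, 0.5 mM F6P, pH 8.0 TEA buffer with 5 mM MgCl2. No-enzyme wells define full inhibition; uninhibited enzyme wells define zero.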

[19] = target: DNA dC->dU-editing enzyme APOBEC-3G (Homo sapiens) (UniProt Q9HC16); experiment: qHTS for inhibitors of Vif-A3G interactions: Validation (AID 588379); note: 0% is about no effect
Procedure, shortened: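 HeLa cells stably expressing Vif and A3G-eYFP, 700 cells/well, incubated overnight at 37 deg C, then exposed to compound overnight at 37 deg C. Inhibition of Vif-mediated degradation read as increased yellow fluorescence (Ex 488/Em 500-530) by laser-scanning cytometry.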

[20] = target: Luciferin 4-monooxygenase (Photinus pyralis) (UniProt P08659); experiment: Biochemical firefly luciferase enzyme assay for NPC (AID 624030);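 note: purified P. pyralis luciferase at 10 nM with luciferin and ATP substrate; 0% = DMSO and -100% = full luciferase inhibition by PTC124 control; nearly all actives have a fitted effect of over 70% in size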
Procedure, shortened: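 Direct inhibition of firefly luciferase enzyme (10 nM final, 50 mM Tris Acetate) assessed by luminescence within 5 minutes. Percent activity scaled between DMSO and PTC124 positive control, with concentration-effect curves classified by fit quality and response.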

[21] = S16 Schwann cell PMP22 intronic element firefly luciferase assay (AID 624032);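 note: plate controls were DMSO for no effect and PTC124 positive control mean for full effect; nearly all actives have a fitted effect of over 30% in size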
Procedure, shortened: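 Luciferase reporter of PMP22 intronic-element expression in stably transfected S16 rat Schwann cells, read by ONE-Glo luminescence after 24 h compound exposure at 37 C. Activity scaled between DMSO (0%) and positive-control PTC124; concentration-effect curves quality-classified.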

[22] = S16 Schwann cell PMP22 intronic element beta-lactamase assay (AID 624044; calls by dose curve;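 note: 0% = DMSO and -100% = potassium clavulanate positive control; nearly all actives have a fitted effect of over 15% in size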); details: S16 rat Schwann cells, PMP22 element beta-lactamase FRET, 24 h; ratio activity, negative = inhibition: at 38.3 µM (top of the series)
Procedure, shortened: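 Rat S16 Schwann cells with beta-Lac driven by a PMP22 intronic element, compound-treated 24 h at 37 °C. LiveBLAzer FRET B/G read: 460 nm normalized to potassium clavulanate vs DMSO; 535 nm FRET as viability; concentration-effect curves classified.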

[23] = test system: 7G8; experiment: qHTS profiling for inhibitors of Plasmodium falciparum proliferation (AID 504749); note: nearly all actives have a fitted effect of over 60% in size; note: potency is the fitted concentration of half-maximal effect;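 for activity, negative = inhibition: 0% = DMSO vehicle and full inhibition = artemisinin control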; details: P. falciparum in erythrocytes, SYBR Green DNA, 72 h; series mostly up to 28.7 µM
Procedure, shortened: (§1)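 Infected RBCs, 0.3% parasitemia/2.5% Hct final; cpd 72 h, 37 C, 5% CO2; lysis buffer with saponin/triton/SYBR Green I, o/n RT dark; FI 485/535; norm. to artemisinin (0.29 uM) and DMSO.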

[24] = test system: AA1029; experiment: as above; details: P. falciparum in erythrocytes, SYBR Green DNA, 72 h; series mostly up to 28.7 µM
Procedure, shortened: as §1

[25] = test system: ATS95; experiment: as above; details: P. falciparum in erythrocytes, SYBR Green DNA, 72 h; series mostly up to 28.7 µM
Procedure, shortened: as §1

[26] = test system: C2A; experiment: as above; details: P. falciparum in erythrocytes, SYBR Green DNA, 72 h; series mostly up to 28.7 µM
Procedure, shortened: as §1

[27] = test system: CP252; experiment: as above; details: P. falciparum in erythrocytes, SYBR Green DNA, 72 h; series mostly up to 28.7 µM
Procedure, shortened: as §1

[28] = test system: CP262; experiment: as above; details: P. falciparum in erythrocytes, SYBR Green DNA, 72 h; series mostly up to 28.7 µM
Procedure, shortened: as §1

[29] = test system: ECU; experiment: as above; details: P. falciparum in erythrocytes, SYBR Green DNA, 72 h; series mostly up to 28.7 µM
Procedure, shortened: as §1

[30] = test system: JCK; experiment: as above; details: P. falciparum in erythrocytes, SYBR Green DNA, 72 h; series mostly up to 28.7 µM
Procedure, shortened: as §1

[31] = test system: PAD; experiment: as above; details: P. falciparum in erythrocytes, SYBR Green DNA, 72 h; series mostly up to 28.7 µM
Procedure, shortened: as §1

[32] = test system: PC15; experiment: as above; details: P. falciparum in erythrocytes, SYBR Green DNA, 72 h; series mostly up to 28.7 µM
Procedure, shortened: as §1

[33] = test system: PC49; experiment: as above; details: P. falciparum in erythrocytes, SYBR Green DNA, 72 h; series mostly up to 28.7 µM
Procedure, shortened: as §1

[34] = test system: SC27B; experiment: as above; details: P. falciparum in erythrocytes, SYBR Green DNA, 72 h; series mostly up to 28.7 µM
Procedure, shortened: as §1

[35] = test system: TAB113; experiment: as above; details: P. falciparum in erythrocytes, SYBR Green DNA, 72 h; series mostly up to 28.7 µM
Procedure, shortened: as §1

CC(C)C[C@H]1C(=O)N2CCC[C@H]2[C@]2(O)O[C@](NC(=O)[C@@H]3C=C4c5cccc6[nH]c(Br)c(c56)CC4N(C)C3)(C(C)C)C(=O)N12 (stereo not given in full)
inactive: activity change, negative = inhibition [1] -20.7% | Potency [2] > 20.6 µM

N#Cc1c(N)n(CCOC(=O)c2ccc(Cl)cc2)c2nc3ccccc3nc12
inactive: activity change, negative = inhibition [1] 19.1% | Potency [2] > 20.6 µM

CCSc1nnc(NC(=O)NC(CC)(C(F)(F)F)C(F)(F)F)s1
inactive: activity change, negative = inhibition [1] -15.5% | Potency [2] > 20.6 µM

CCCc1cc(=O)oc2c(CN3CCN(C)CC3)c(O)c(Cl)cc12
active: Potency [4] 5.01 µM
inactive: activity change, negative = inhibition [1] -0.941% | activity, negative = inhibition [3] -1.37% | Potency [2] > 20.6 µM

CCCCC[C@H](O)c1cccc(OCc2ccc3ccccc3n2)c1
active: Potency [5] 0.794 µM | Potency [10] 6.31 µM
inactive: activity, negative = inhibition [3] -0.505% [at 38 µM] | Potency [2] > 46 µM | Potency [6] > 46 µM | Potency [7] | outcome [8] | Potency [9] | Potency [11] | Potency [12] | Potency [13] | outcome [14] | outcome [15] | outcome [16]

CCOc1ccc2c(ccc(/C=C\c3cc(C)c4cccnc4c3O)[n+]2C)c1
inactive: activity change, negative = inhibition [1] -9.14% [at 7.69 µM] | Potency [2] > 46 µM | Potency [6] > 9.22 µM | Potency [17]

CNc1cc(OC)c(C(=O)N[C@@H]2CCN(Cc3ccccc3)[C@H]2C)cc1Cl
inactive: Potency [2] > 46 µM | Potency [6] > 46 µM | Potency [7] | Potency [18] | outcome [19] | Potency [20] | Potency [21] | Potency [22] | Potency [25] | Potency [26] | Potency [27] | Potency [28] | Potency [29] | Potency [30] | Potency [31] | Potency [32] | Potency [33] | Potency [34] | Potency [35]
active: Potency [5] 31.6 µM | Potency [23] 6.31 µM | Potency [24] 14.1 µM
